From ChEMBL document CHEMBL4513216, “Probing the Open Global Health Chemical Diversity Library for Multistage-Active Starting Points for Next-Generation Antimalarials” (ACS Infect Dis, 2020)
Screen size: about 69,000 compounds; about 8,600 (12%) showed an effect of 50% or more. The list comes from a sample in which strong results are over-represented; it also holds similar structures and randomly drawn compounds.

Each compound was assayed on Plasmodium berghei (assay: Screen against P. berghei liver stage (PbLuc), transformed with Luciferase, at 10uM). Conditions: tested at 10 uM.
Format: functional, HepG2

SMILES	INHIBITION [%]
CC(CN1CCOCC1)NC(=O)N(C)Cc1ccc(Cl)s1 (stereo unspecified)	-12.6
CNC(=O)CC1CC2(CCN(CC3CC3)CC2)Oc2ccccc21 (stereo unspecified)	44.5
CCCOc1ccc(CNC2CCCc3c2cnn3CC)cc1OC (stereo unspecified)	52
CCNC(=O)c1ccc(NC(=O)N(C)Cc2cc(C)on2)c(C)c1	29.6
CC(C)Oc1cccc2c1c(NC(=O)CN(C)C)nn2CC(F)(F)F	7.77
Cc1cc2nc(C(C)C)cc(N(C)CC3CCCN3C)n2n1 (stereo unspecified)	33
Cc1csc2c(=O)n3c(nc12)CCN(C(=O)c1ccccn1)CC3	35.2
CS(=O)(=O)c1cccc(C(=O)N2CCCC(n3cccn3)C2)c1 (stereo unspecified)	1.94
O=C(O)COc1ccc(CN2CCCC(Cc3cccnc3)C2)cc1 (stereo unspecified)	1.62
Cc1cc(CN(C)CC2(O)CCCN(CCC3CCCCC3)C2=O)no1 (stereo unspecified)	32.3
Cc1cccc2c1cnn2CCCNC(=O)C(C)C	0.139
Fc1cccc(-c2noc3c2CN(Cc2cncn2C2CC2)CC3)c1	33.3
CC1c2ncc(CN3CCN(C)CC3)n2CCN1Cc1ccc(F)cc1 (stereo unspecified)	11.5
Cc1nn(C)c2ncc(CNCCc3ccccn3)cc12	39.7
O=C(c1ccc[nH]1)N1CCO[C@]2(CCC[C@@H]2COc2cccnc2)C1	-34.7
COCC(C)NC(=O)CSc1ccc(F)c(Cl)c1 (stereo unspecified)	46.1
COc1c(Br)c(C(=O)NC2CCCC2)nn1C	71.4
O=C(NC1CCCN(CCCc2ccccc2)C1)c1ccc(Cl)s1 (stereo unspecified)	35.1
CC(C)N1CCN(C(=O)c2ccc(Cn3ccccc3=O)o2)CC1	14.115
CN(C)CCCN(Cc1ccco1)Cc1ccnn1C1CCCCO1 (stereo unspecified)	-0.232
NC1CC(C(F)(F)F)=NC=C1c1ccccc1 (stereo unspecified)	4.08
Cc1cc(N(C)Cc2snnc2C)nc(-c2cccnc2)n1	-26.2
CC(=O)N1CCc2c(nc(N(C)C)nc2NCCc2cccs2)C1	63.8
O=C1CCN(C(=O)NCC(c2ccccc2)c2ccccc2)CCN1	-61.4
CCc1nn(C)c(Cl)c1CN1C[C@H](NC(=O)CCO)[C@@H](C(C)C)C1	14.8
Cc1cccc2c1NC(c1cnc(C3CCC3)s1)NC2=O (stereo unspecified)	39.3

SMILES	INHIBITION [%]
CCN(C)c1ncnc2c1CCN(CC1CCOC1)CC2 (stereo unspecified)	55.5
Cc1nc(CCN)cc(N2CCC(O)(c3ccccc3)C2)n1 (stereo unspecified)	7.1
c1cnc(-c2nn3c(CN4CCCCCC4)nnc3s2)cn1	21.7
CN(C)CCCNC(=O)c1ccc(N(C)S(C)(=O)=O)cc1Cl	64.1
CCc1cc(N2CCCC(c3noc(CC)n3)C2)ncn1 (stereo unspecified)	58.5
COCCNC(=O)Cn1cc(OCc2ccc(F)cc2)c(=O)cc1CO	26.9
O=S(=O)(NC1CCCOC1)c1ccc(C(F)(F)F)nc1 (stereo unspecified)	30
NC(=O)c1cc(C2CCCN(CCCOc3ccc(F)cc3)C2)n[nH]1 (stereo unspecified)	14.22
COCCN1CCN(Cc2nccs2)[C@H]2CS(=O)(=O)C[C@H]21	55.7
COc1cccc(CN2CCCCC2CN2CCOCC2)c1F (stereo unspecified)	60.4
COCCN1CCCC(c2nccnc2-c2cccc(Cl)c2)C1 (stereo unspecified)	12.75
c1cncc(OCc2n[nH]c3c2CN(Cc2cccs2)C3)c1	51.2
O=C(NC(c1ccc(Cl)cc1)C(F)(F)F)c1nc(=O)[nH][nH]1 (stereo unspecified)	66.8
COc1cccc(OC)c1CN1CC(O)CN(S(C)(=O)=O)CC1=O (stereo unspecified)	46.4
CCOc1ccc(S(=O)(=O)NC(=O)CC2CCCO2)cc1 (stereo unspecified)	-4.94
CCn1cc(-c2cc(-c3ccn(C)c3)nc(N)c2C#N)cc1C#N	81.1
c1cnc(N2CCC(OCC3CCCCO3)CC2)nc1 (stereo unspecified)	31.1
CNc1nc(C2CCCN2)nc2c1CCN(S(=O)(=O)C1CCCCC1)C2 (stereo unspecified)	-44.8
O=C(O)c1ccn(-c2ccccc2NS(=O)(=O)c2cccc(F)c2)n1	30.3
Cc1noc(C)c1CN1CCC2(CC1)NC(=O)CC2c1ccncc1 (stereo unspecified)	25.5
O=C(NCC(O)c1ccc(F)cc1F)c1ccccc1F (stereo unspecified)	-57.9
CCN1CC2(CCC1=O)CCN(CCOc1ccc(F)cc1)CC2	10.1
O=C(Nc1ccc(F)cc1)C(c1ccccc1)N1CCOCC1 (stereo unspecified)	-3.94
CC(=O)Nc1nc2c(s1)C(C)(C)Nc1ccccc1S2	59
CCN(CC(F)(F)F)C(=O)C1CCCN(Cc2cscn2)C1 (stereo unspecified)	-116
